The values below come from the OligoGym collection.
Note: reference of the scale not given here.

One test has as its target STK32B. The test is described as follows: pooled miR-30 sensor sort-seq; sequence = guide strand. To be noted: shRNA.
As to TTCTTGAACACCGCGTCCCAGT, the sensor-assay potency score (higher = more potent) was -0.825. The same measure, in the same setting: in the case of TTGTCTGGCTTGATGTCTCTGT it was 0.0607; in that of TTGCATGATCTGCAGCTCCCGG, -1.07; in that of AACATGTCCGTGTTCATCCAGC, -0.285. For TTCTGCTCCTTTCACTACCGTC, the sensor-assay potency score (higher = more potent) is -0.907. On the same count and under the same terms, next, TTTGCCAATCGCTTCTTCTTTT: -0.852. On the same count and under the same terms, next, TGTAATGTGAACATGTCCGTGT: 1.03; TTGGATTCTAGAATCATCTCTT: 0.951. TAATGTGAACATGTCCGTGTTC yielded a sensor-assay potency score (higher = more potent) of -0.137. Same read-out and setting: in the case of TTCACTACCGTCGCTATGTTGA it was -0.4; in that of TAGTGTCTCGCTTCTGCACGAT, -0.331.

The target of the next test is STMN2. The description is as above. The conditions noted are these: shRNA.
Turning to TTCACTTCCATATCATCGTAAG, the sensor-assay potency score (higher = more potent) was -0.831.

As for ATCATCGTAAGTATAGATGTTG, the sensor-assay potency score (higher = more potent) was -0.449. In the case of TTGGAGAAGCTAAAGTTCGTGG, the sensor-assay potency score (higher = more potent) was -0.769. Same read-out and setting: next, TTTTCCTCCGCCATCTTGCTGA: -0.369; TTCCATTTTCAGGATCAGCTTT: -0.67. Regarding TAATAGCAGCTAGATTAGCCTC, the sensor-assay potency score (higher = more potent) is -0.915.

For the sequence TTGATTTGCTTCACTTCCATAT, the sensor-assay potency score (higher = more potent) is -0.805. TAAGTATAGATGTTGATGTTGC registered a sensor-assay potency score (higher = more potent) of -0.111.

As for TTTGCTTCACTTCCATATCATC, the sensor-assay potency score (higher = more potent) is -1.64. Still for that read-out and setting: next, TTCTTCTTTCCTCTGCAGCCTC: -0.81. The sequence TTCTGAAGGACTTCTCGCTCGT gave a sensor-assay potency score (higher = more potent) of 0.283. TTTCTTCTGGATCTCCTCCAGG: the sensor-assay potency score (higher = more potent) is -0.912.
